Results on 16 molecules are retold here after ChEMBL document CHEMBL3433997, “St. Jude Leishmania screening dataset” (2016).

This assay deals with Glucose transporter (Leishmania mexicana) (UniProt O61059). Kind of assay: ST_JUDE_LEISH: Cytotoxicity at 2uM final concentration against transgenic Leishmania Mexicana promastigotes LmGT2 that are glucose transport deficient and complemented with the L. Mexicana glucose transporter 2. Activity is measured by DNA content using SYBR green in vitro. Format: functional.
On to `CN(C)c1ccc(-c2nc3cc(N)ccc3[nH]2)cc1`, for which the inhibition is 0.22%.

Regarding `CCCCc1ccc(C(=O)NC2CCN(C[C@H](O)c3ccnc4ccc(OC)cc34)CC2)cc1`, the inhibition is 76.8%.

Regarding `CCc1nc2ccc(C(=O)OC)nc2n1Cc1ccc2oc(-c3ccccc3N)c(Br)c2c1`, the inhibition is 1.6%.

As to `Cc1nc(C)c(-c2ccc(Br)cc2)c(O)c1Br`, the inhibition is -2.85%.

With `CCc1ccc2c(c1O)CCN(C)C2Cc1ccccc1Cl` (stereo unspecified), the inhibition amounted to 11.8%.

Consider `COc1ccc(Nc2ncc3c(-c4ccc(NC(=O)c5cccc(C(F)(F)F)c5)cc4)c[nH]c3n2)cc1OC`, for which the inhibition was -0.51%.

On to `O=C(CN1CCN(C(=O)c2ccco2)CC1)Nc1ccc(Br)cc1Cl`, for which the inhibition is -0.59%.

Take `Cc1c(-c2cccc(CNCCc3ccc(Cl)cc3)c2)cnc(N)c1C`: the inhibition is -1.41%.

As to `Nc1c(Cl)cc(C(O)CNCCCCCOCCc2ccccc2)cc1C(F)(F)F` (stereo unspecified), the inhibition is -2.01%.

In the case of `CC1CN(Cc2ccc(-c3ccc(-c4nc5ccccc5[nH]4)cc3)cc2)CC(C)O1` (stereo unspecified), the inhibition was 4.66%.

In the case of `CC(C)CCN1CCCN(Cc2cccc(NC(=O)c3ccc(-c4ccccc4)cc3)c2)CC1`, the inhibition was -0.09%.

`Clc1cc(Cl)c2cc(CNCCCNc3ccc4ccccc4n3)[nH]c2c1`: the inhibition was 1%.

In the case of `Cc1cc(Nc2ccncc2)n2nc(C)c(-c3ccc(Cl)cc3)c2n1`, the inhibition is 8.71%.

On to `COC(=O)c1cccc(NC(=O)NC2CCN(c3ccnc(Nc4cc(OC)c(OC)c(OC)c4)n3)C2)c1` (stereo unspecified), for which the inhibition worked out at 8.79%.

`CCCCNCc1ccc(-c2nc(CN(CCCn3ccnc3)C(=O)Nc3ccc(CC)cc3)cs2)cc1`: the inhibition was 6.91%.

Take `COC(=O)c1ccc(NC(=O)c2ccc(CCN3CCC(c4nc(COCC(F)(F)F)c(-c5ccc(F)cc5)o4)CC3)cc2)cc1`: the inhibition is 2.38%.

The inhibition is the change of the read-out against control, counted positive when it falls.
